# HIF act = HIF pathway transcriptional activation; AID 1910; U2OS HRE-luciferase reporter, luminescence; normalized: DMSO 0%, desferrioxamine 100%; 300,000 compounds, 0.32% hits; activation, % at 7.5 µM (by protocol);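 active = mean activation of at least 10% of the iron chelator positive control signal, with at least half of replicates also reaching 10%; inconclusive = mean and replicate majority disagree about reaching 10%; inactive = mean and most replicates under 10%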
# ALR H2O2 inh = human ALR oxidase inhibition via reduced H2O2; purified ALR, DTT oxidation, H2O2 HRP-luminol luminescence; inhibition, % (concentration not given with the values); 290,000 compounds, 3.8% hits;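 active = mean replicate inhibition above about 79%, with every replicate also reaching it, limit read from the data; inconclusive = only one of the two criteria met; inactive = mean below limit and not every replicate reaching it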
# Target sequence (P55789 whole entry, looked up): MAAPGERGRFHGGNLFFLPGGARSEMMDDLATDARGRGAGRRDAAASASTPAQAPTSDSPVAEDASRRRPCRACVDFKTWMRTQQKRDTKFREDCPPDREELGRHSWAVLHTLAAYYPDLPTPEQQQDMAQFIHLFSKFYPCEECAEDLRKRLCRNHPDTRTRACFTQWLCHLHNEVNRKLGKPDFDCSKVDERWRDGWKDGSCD
# SUMO Mot1 rescue = inhibitors of SUMOylation pathway: yeast Mot1-301 growth rescue | S. cerevisiae Mot1-301 growth rescue, ATP luminescence, 38.5C; percent above DMSO median, 100 means doubled | growth rescue, % at 18.8 µM | 320,000 compounds, 1% hits | AID 2716;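 active = every valid replicate shows activation above 250% relative to neutral control wells; inactive = the rest, any valid replicate at or below 250%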;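 also: OY570 slx delta 5 strain wells were the positive control but not used for scaling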
# AI-2 QS modul = modulators of Vibrio harveyi AI-2 quorum sensing system; Vibrio harveyi JMH597 AI-2 luminescence/OD600 ratio, 9 h; active compounds read low; strain lacks LuxN and CqsS sensors; 0 = neutral-control median; 300,000 compounds, 0.4% hits; activity change, % at 7.5 µM; AID 2094; in the data active = activity change below about -75%, passing the limit was not always enough; inconclusive = no clear call, values can overlap the other calls;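 also: luminescence divided by OD600 gain over 9 h not by final OD600 alone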
# JMH597 growth rt = retest: inhibitors of Vibrio harveyi JMH597 growth; shares compounds with AI-2 QS modul; OD600 absorbance, 9 h; lacks LuxN and CqsS sensors; growth inhibition, % at 7.5 µM; 750 compounds, 1% hits;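 active = every replicate shows growth inhibition above 50%; inconclusive = at least half, but not all, replicates pass that cutoff; inactive = fewer than half of replicates pass it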
# BB721 const-QS lum = retest counter-screen: luminescence loss in constitutive-on quorum sensing strain BB721. shares compounds with AI-2 QS modul. Vibrio harveyi BB721 luminescence, 9 h. inhibition, % at 7.5 µM. 750 compounds, 95% hits;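 active = inhibition above about 80% in every replicate, not just on average, limit read from the data; inconclusive = at least half of replicates past the limit, but not all; inactive = fewer than half of replicates past the limit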
# BB721 growth = retest: blocks Vibrio harveyi BB721 growth; shares compounds with AI-2 QS modul; OD600 absorbance, 9 h; growth inhibition, % at 7.5 µM; 750 compounds, 3% hits; AID 2728;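 active = every replicate shows growth inhibition above 50%; inconclusive = at least half but not all replicates above 50% inhibition; inactive = under half of replicates above 50% inhibition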
# AI-2 QS JMH597 = Vibrio harveyi AI-2 signaling luminescence modulation – JMH597 strain, confirmation | Vibrio harveyi JMH597 AI-2 quorum sensing luminescence, 9 h; luxN and CqsS knockout, AI-2 only | inhibition, % at 7.5 µM | AID 2736 | shares compounds with AI-2 QS modul | 750 compounds, 97% hits;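 active = every replicate shows more than 75% inhibition of signal versus neutral control wells; inconclusive = half to three quarters of replicates exceed 75% inhibition; inactive = fewer than half of replicates exceed 75% inhibition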
# * = called active by the depositor; ? = inconclusive; . = no result shown. An excerpt weighted towards active compounds, which were near 4.8% of everything screened.
SMILES,HIF act,ALR H2O2 inh,SUMO Mot1 rescue,AI-2 QS modul,JMH597 growth rt,BB721 const-QS lum,BB721 growth,AI-2 QS JMH597
CSc1ccc(Cl)c(C(=O)Nc2ccc(OCC(N)=O)cc2)c1,0.0,-3.1,-16.7,?,13.5,5.9,14.8,5.4
Cc1ccc(CCC(=O)Nc2ccccc2F)s1,1.4,-11.2,5.5,-88.7*,17.5,94.3*,2.5,95.8*
O=C(NC(=S)NCc1ccccc1)c1ccccc1,-0.4,-0.4,-6.1,4.5,.,.,.,.
CCOC(=O)N1CCN(C(=O)CSCC(=O)Nc2nc(-c3ccc(-c4ccccc4)cc3)cs2)CC1,3.9,3.7,-3.5,12.4,.,.,.,.
Brc1cccc(CSc2nnc(-c3ccncc3)o2)c1,.,8.9,12.5,-85.5*,14.6,94.9*,6.2,95.8*
O=C(c1cc2cc(Cl)ccc2[nH]1)N1CCN(Cc2ccc3c(c2)OCO3)CC1,-0.1,-3.1,59.2,-94.2*,18.0,98.5*,-97.8,98.9*
Nc1nc(SCC(=O)c2ccc(Oc3ccccc3)cc2)n[nH]1,-0.1,0.6,-21.3,-94.5*,14.7,96.9*,-86.5,97.9*
Cc1c(NS(=O)(=O)c2ccc(Br)cc2)c(=O)n(-c2ccccc2)n1C,1.1,.,2.9,4.9,.,.,.,.
COC(=O)Cc1c(C)nc(SCc2ccccc2)[nH]c1=O,1.2,-5.7,-9.7,10.2,.,.,.,.
Cc1nn(CC(=O)Nc2cccnc2)c(=O)c2ccccc12,-0.4,-2.6,2.6,-95.5*,-0.7,98.5*,-8.9,99.1*
CCOc1c(Cl)cc(CNCC(C)C)cc1OC,0.0,2.0,70.3,-2.2,.,.,.,.
Cc1nn(CC(=O)Nc2ccc(C(=O)N3CCCCC3)cc2)c(=O)c2ccccc12,-0.3,-8.0,-1.6,-81.9*,7.4,92.9*,-10.9,94.2*
O=C(CN1C(=O)c2ccccc2C1=O)Nc1ccc(S(=O)(=O)N2CCOCC2)cc1,0.7,12.0,-16.4,-96.9*,5.0,99.5*,-9.2,99.6*
Cc1nn(CC(=O)Nc2ccc(Cl)cc2Cl)c(=O)c2ccccc12,0.0,.,4.3,-22.2,.,.,.,.
CCCCc1nc(C(N)=O)c2[nH]c(=O)n(-c3ccc(OCC)cc3)c2n1,0.1,1.7,-38.4,14.2,.,.,.,.
O=C(O)Cc1ccc(NC(=O)Nc2ccc(Br)cc2)cc1,0.5,-2.6,12.6,30.5,.,.,.,.
CCOC(=O)C1CCCN(S(=O)(=O)c2cccs2)C1 (configuration not stated),-0.3,-3.4,414.0,?,16.8,98.6*,-17.6,99.8*
CC(=O)NCC(=O)OC(C)C(=O)Nc1ccc(C(C)=O)cc1 (configuration not stated),1.1,-27.2,-3.5,10.7,.,.,.,.
Cc1ccc(NC(=O)CCl)c(C)c1,-29.8,.,.,13.1,.,.,.,.
Cc1cc(NS(=O)(=O)c2ccc(Nc3nc(-c4ccc(C)c(C)c4)cs3)cc2)no1,0.3,30.7,1.8,36.1,.,.,.,.
CCCCCN(C(=O)CCC(=O)OCCOc1ccc(OCC)cc1)c1c(N)n(CCCC)c(=O)[nH]c1=O,-0.4,2.0,-10.4,18.8,.,.,.,.
CC(Sc1ccccc1)C(=O)N/N=C/c1ccccc1 (configuration not stated),0.3,-4.0,100.8,10.6,.,.,.,.
CCOC(=O)c1cccc(NC(=O)Cn2nc(C)n3cccc3c2=O)c1,-0.3,-7.2,-12.0,-97.3*,21.6,99.6*,12.4,99.8*
CC(C)c1ccc(NC2CCCN(C(=O)c3cnn(C(C)C)c3)C2)cc1 (configuration not stated),0.4,.,155.9,23.6,.,.,.,.
O=C(CSc1ccccc1)Nc1ccc(S(=O)(=O)NCC2CCCO2)cc1 (configuration not stated),-0.3,.,-19.2,-96.9*,22.1,99.7*,-44.8,99.8*
SMILES,HIF act,ALR H2O2 inh,SUMO Mot1 rescue,AI-2 QS modul,JMH597 growth rt,BB721 const-QS lum,BB721 growth,AI-2 QS JMH597
Oc1ccc(Cl)cc1-c1cc(-c2ccccc2Cl)[nH]n1,0.6,-6.8,11.5,2.9,.,.,.,.
CCC1(c2ccccc2)NC(=O)N(CC(=O)NCc2ccc(C)cc2)C1=O (configuration not stated),0.2,-8.9,8.9,-90.8*,-12.9,94.2*,-31.4,96.8*
COc1ccc(Cc2nnc(CCc3ccccc3)s2)cc1,-2.0,-32.2,83.3,?,-30.7,78.3*,-33.1,86.4*
Oc1ccc(CN2CCN(c3ccccc3)CC2)c2cccnc12,3.6,3.2,0.0,3.6,.,.,.,.
N#Cc1c(NC(=O)CSc2ncccn2)oc(-c2ccccc2)c1-c1ccccc1,-0.5,4.7,155.9,32.1,.,.,.,.
O=C(c1cc2cc(F)ccc2[nH]1)N1CCN(C(=O)c2ccco2)CC1,0.8,-5.6,-3.1,-83.6*,-18.5,85.4*,1.7,91.0*
c1ccc(Oc2cc(-c3ccccc3)ncn2)cc1,4.8,-2.2,-4.9,-93.3*,10.8,98.0*,10.2,98.4*
CSc1cccc(NC(=O)CN2C(=O)c3ccccc3S2(=O)=O)c1,.,95.2*,-10.1,-85.6*,26.6,93.7*,4.7,95.6*
CN1CCN(C(=O)c2cc3cc(Cl)ccc3[nH]2)CC1,0.4,.,107.7,-31.4,.,.,.,.
O=c1c2c(-c3ccccc3)csc2nc2c3ccccc3c(NCCN3CCOCC3)nn12,-6.3,.,.,-96.4*,76.5*,99.8*,?,99.9*
O=C(NCCOc1ccccc1)c1cccc(S(=O)(=O)NCc2ccccc2)c1,-0.1,5.3,103.8,-97.0*,?,98.9*,8.9,99.3*
Clc1cccc(CSc2ccc(-c3cccnc3)nn2)c1,0.4,.,-9.5,-91.3*,5.2,97.2*,13.9,98.0*
O=C(NCc1ccc(F)cc1)Nc1cccc(Cl)c1,0.8,1.9,7.1,-93.8*,16.7,98.4*,24.5,98.6*
Cc1cc(C(=O)NNC(=O)c2ccc(S(=O)(=O)N(C)C)cc2)c(C)o1,-0.3,-64.1,-12.8,-84.4*,11.6,88.0*,12.1,93.2*
COc1ccc(NC(=O)CSc2nnnn2-c2ccccc2OC)c(OC)c1,0.0,-5.5,2.8,11.3,.,.,.,.
Cc1ccc(Oc2ccc(NC(=O)CSc3n[nH]c(N)n3)cc2)cc1,-2.5,-7.8,65.3,-94.3*,-2.9,95.3*,-8.2,98.1*
CCC(C(=O)Nc1c(C)cc(C)cc1C)N1CCCCCC1 (configuration not stated),1.0,-41.4,-5.5,-85.4*,-7.8,2.0,-0.8,3.6
c1ccc2c(c1)CCN(c1nc3cc4c(cc3s1)OCO4)C2,2.6,19.8,-18.3,11.9,.,.,.,.
